In PubChem BioAssay (Tox21):
Records with an inconclusive call do not appear. Active and inactive are the calls of the source. Unless noted, calls follow the shape of the full dose curve.

What was measured:
[1] = Nuclear factor erythroid 2-related factor 2/antioxidant responsive element (Nrf2/ARE) small molecule agonists: qHTS cell viability counter screen in human keratinocytes (AID 1919968; active = well fitted curve in the direction sought with a large enough effect in the repeat runs; an effect the other way counts as inactive or inconclusive; also: nearly all actives have a fitted effect of over 55% in size)
Outline: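 CellTiter-Fluor fluorescence, read 1 h after reagent, gave viability in the same wells as the ARE-luciferase assay. KeratinoSens cells (1,500/well) had 23 h compound exposure at 37 C/5% CO2 following 5 h plating.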

[2] = Nuclear factor erythroid 2-related factor 2/antioxidant responsive element (Nrf2/ARE) small molecule agonists: luciferase reporter gene qHTS assay in human keratinocytes (AID 1919969); also: nearly all actives have a fitted effect of over 35% in size
[3] = molecular target: Gonadotropin-releasing hormone receptor (Homo sapiens) (UniProt P30968); assay: Human gonadotropin-releasing hormone receptor (GnRHR) small molecule agonists, calcium flux assay in GnRHR-HEK293 cells (AID 1920063); also: nearly all actives have a fitted effect of over 35% in size
Sequence of Gonadotropin-releasing hormone receptor (Homo sapiens) (P30968 whole entry, looked up): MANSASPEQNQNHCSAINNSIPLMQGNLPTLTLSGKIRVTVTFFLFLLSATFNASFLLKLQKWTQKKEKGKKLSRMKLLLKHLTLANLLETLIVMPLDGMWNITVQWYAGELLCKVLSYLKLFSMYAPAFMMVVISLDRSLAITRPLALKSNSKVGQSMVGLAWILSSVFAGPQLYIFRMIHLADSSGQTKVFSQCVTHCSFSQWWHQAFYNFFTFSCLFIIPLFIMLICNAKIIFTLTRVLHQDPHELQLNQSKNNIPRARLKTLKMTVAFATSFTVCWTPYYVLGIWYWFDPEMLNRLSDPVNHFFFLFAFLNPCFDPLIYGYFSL
Outline: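 Agonist mode: compounds at 15 concentrations, in triplicate, went onto calcium dye-loaded GnRHR-HEK293 cells. Intracellular calcium was then followed as 480/540 nm fluorescence at 1 s intervals over 3 min.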

[4] = molecular target: KiSS-1 receptor (Homo sapiens) (UniProt Q969F8); assay: Human kisspeptin (KISS1R) small molecule agonists, calcium flux assay in KISS1R-HEK293 cells (AID 1920064; active = well fitted curve in the direction sought with a large enough effect in the repeat runs; an effect the other way counts as inactive or inconclusive)
Sequence of KiSS-1 receptor (Homo sapiens) (Q969F8 whole entry, looked up): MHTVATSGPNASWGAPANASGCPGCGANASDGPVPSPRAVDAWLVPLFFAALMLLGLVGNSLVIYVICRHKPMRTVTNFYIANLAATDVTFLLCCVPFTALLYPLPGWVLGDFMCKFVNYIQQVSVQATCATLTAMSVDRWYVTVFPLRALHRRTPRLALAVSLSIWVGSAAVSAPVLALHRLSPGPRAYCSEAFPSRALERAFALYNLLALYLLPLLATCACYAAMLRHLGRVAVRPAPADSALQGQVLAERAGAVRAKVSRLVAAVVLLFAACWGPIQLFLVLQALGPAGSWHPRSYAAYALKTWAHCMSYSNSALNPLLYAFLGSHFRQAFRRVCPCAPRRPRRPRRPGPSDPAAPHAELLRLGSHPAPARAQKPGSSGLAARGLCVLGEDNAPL
Outline: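 Agonist mode: intracellular calcium rise tracked at 1 s intervals over 3 min (480/540 nm) immediately after compound addition to dye-loaded KISS1R-HEK293 stable cells. Each compound tested at 15 concentrations in triplicate.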

[5] = G protein-coupled receptor (GPCR) small molecule agonists, calcium flux assay: HEK293 wild type cell line counter screen (AID 1920065)
Outline: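 Calcium flux counter screen: compound added in agonist mode at 15 concentrations in triplicate to dye-loaded parental HEK293 cells. Fluorescence (480/540) read kinetically for 3 min; ATP served as positive control.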

[6] = p53 small molecule agonists, cell-based qHTS assay with human liver microsomes (AID 1963577);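 also: p53 response element beta-lactamase reporter cells with liver microsomes plus NADPH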
Outline: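 HLM-supplemented p53RE-bla reporter assay: 16 h compound exposure at 37 C, microsomes and NADPH each 0.5 mg/mL final, read by fluorescence intensity.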

[7] = p53 small molecule agonists, cell-based qHTS assay with rat liver microsomes (AID 1963578)
Outline: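 Quantitative HTS of the Tox21 10K library: p53RE-bla cells, rat liver microsomes plus NADPH at 0.5 mg/mL final each, 16 h at 37 C, beta-lactamase fluorescence detection.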

[8] = p53 small molecule agonists, cell-based qHTS assay with human liver microsomes: qHTS cell viability counter screen (AID 1963579); also: nearly all actives have a fitted effect of over 45% in size
Outline: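 Viability of p53RE-bla cells is measured as CellTiter-Glo luminescence following a 16 h, 37 C incubation with compound, liver microsomes from human donors and NADPH.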

[9] = p53 small molecule agonists, cell-based qHTS assay: qHTS cell viability counter screen (AID 1963581); also: nearly all actives have a fitted effect of over 45% in size
Outline: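 Counter screen read by CellTiter-Glo luminescence (ATP content, 30 min at room temperature), run in the same wells as the beta-lactamase reporter read. HCT-116 p53RE-bla cells saw compounds for 16 h at 37 C.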

[10] = p53 small molecule agonists, cell-based qHTS assay (AID 1963582; active = well fitted activation curve with a large enough effect in the signal ratio in the repeat runs, not every such curve was filed as active; the % refers to the signal ratio)
Outline: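 Read-out is beta-lactamase FRET fluorescence after 2 h at room temperature with LiveBLAzer B/G substrate. p53 response element-bla cells were treated 16 h at 37 C with compounds in DMSO, added 5 h after seeding.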

[11] = molecular target: 5-hydroxytryptamine receptor 2A (Homo sapiens) (UniProt P28223); assay: 5-hydroxytryptamine receptor 2A (HTR2A) small molecule antagonists, cell-based qHTS assay (AID 1963586); also: nearly all actives have a fitted effect of over 45% in size
Sequence of 5-hydroxytryptamine receptor 2A (Homo sapiens) (P28223 whole entry, looked up): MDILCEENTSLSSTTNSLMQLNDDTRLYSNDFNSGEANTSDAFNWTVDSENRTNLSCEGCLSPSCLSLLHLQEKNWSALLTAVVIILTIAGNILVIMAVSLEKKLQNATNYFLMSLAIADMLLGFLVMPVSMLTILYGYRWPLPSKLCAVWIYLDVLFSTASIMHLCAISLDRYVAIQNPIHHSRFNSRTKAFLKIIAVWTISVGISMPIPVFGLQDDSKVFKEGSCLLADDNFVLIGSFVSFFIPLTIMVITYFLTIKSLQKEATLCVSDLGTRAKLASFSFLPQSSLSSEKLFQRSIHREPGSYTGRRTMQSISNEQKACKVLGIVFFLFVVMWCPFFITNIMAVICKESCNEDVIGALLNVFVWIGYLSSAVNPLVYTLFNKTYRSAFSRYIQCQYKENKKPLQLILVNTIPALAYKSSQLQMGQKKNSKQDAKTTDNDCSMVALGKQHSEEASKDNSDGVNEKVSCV
Outline: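 CHO cells stably expressing human HTR2A were plated for 18 h at 37 C, then loaded with calcium dye for 1 h. Compounds were preincubated 5 min at room temperature before DOI (4 nM solution) was added. Kinetic fluorescence was read for 3 min.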

[12] = molecular target: 5-hydroxytryptamine receptor 2A (Homo sapiens) (UniProt P28223); assay: 5-hydroxytryptamine receptor 2A (HTR2A) small molecule agonists, cell-based qHTS assay (AID 1963587); also: nearly all actives have a fitted effect of over 30% in size
Outline: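 Kinetic calcium-flux fluorescence (2 min, 1 sec intervals) after compound addition in agonist mode. HTR2A-CHO cells were cultured 18 h, then dye-loaded 1 h at 37 C.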

[13] = molecular target: Muscarinic acetylcholine receptor M1 (Homo sapiens) (UniProt P11229); assay: Cholinergic receptor muscarinic 1 (CHRM1) small molecule antagonists, cell-based qHTS assay (AID 1963588); also: nearly all actives have a fitted effect of over 40% in size
Sequence of Muscarinic acetylcholine receptor M1 (Homo sapiens) (P11229 whole entry, looked up): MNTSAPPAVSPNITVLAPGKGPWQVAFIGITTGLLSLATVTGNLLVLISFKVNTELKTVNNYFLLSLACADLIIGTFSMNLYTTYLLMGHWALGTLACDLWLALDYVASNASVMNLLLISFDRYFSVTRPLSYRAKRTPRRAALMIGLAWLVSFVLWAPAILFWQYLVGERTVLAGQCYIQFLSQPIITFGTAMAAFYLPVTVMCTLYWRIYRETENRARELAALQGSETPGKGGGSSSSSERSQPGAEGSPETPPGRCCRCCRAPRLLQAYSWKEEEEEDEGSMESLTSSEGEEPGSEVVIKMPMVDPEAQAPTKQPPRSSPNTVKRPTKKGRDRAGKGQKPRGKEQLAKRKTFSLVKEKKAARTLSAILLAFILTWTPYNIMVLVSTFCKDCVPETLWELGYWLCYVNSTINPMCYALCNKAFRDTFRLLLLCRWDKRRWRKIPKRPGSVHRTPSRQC
Outline: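 Compounds were tested at 15 concentrations in three independent runs. Dye-loaded CHRM1-CHO cells were exposed 5 min at room temperature before stimulation by acetylcholine added at 50nM. Intracellular calcium was read kinetically on FDSS for 3 min.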

[14] = cAMP Responsive Elements (CRE) small molecule agonists, cell-based qHTS assay (AID 1963590)
Outline: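 Agonist mode: compound added to CRE-bla HEK 293T cells (2,000/well, 18 h after plating) for 3 h at 37 C/5% CO2. Reporter activity detected via FRET beta-lactamase substrate, 2 h room-temperature loading.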

[15] = cAMP Responsive Elements (CRE) small molecule antagonists, cell-based qHTS assay (AID 1963591; active = well fitted inhibition curve with a large enough effect in the signal ratio in the repeat runs, not every such curve was filed as active; the % refers to the signal ratio)
Outline: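 Antagonist mode: compounds are added alongside the adenylyl cyclase activator NKH477 (0.25 uM final) to CRE-bla HEK293T cells for 3 h. LiveBLAzer FRET substrate, 2 h at room temperature, reports bla expression.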

[16] = molecular target: D(2) dopamine receptor (Homo sapiens) (UniProt P14416); assay: Dopamine D2 receptor (DRD2) small molecule agonists, cell-based qHTS assay (AID 1963594); also: nearly all actives have a fitted effect of over 35% in size
Sequence of D(2) dopamine receptor (Homo sapiens) (P14416 whole entry, looked up): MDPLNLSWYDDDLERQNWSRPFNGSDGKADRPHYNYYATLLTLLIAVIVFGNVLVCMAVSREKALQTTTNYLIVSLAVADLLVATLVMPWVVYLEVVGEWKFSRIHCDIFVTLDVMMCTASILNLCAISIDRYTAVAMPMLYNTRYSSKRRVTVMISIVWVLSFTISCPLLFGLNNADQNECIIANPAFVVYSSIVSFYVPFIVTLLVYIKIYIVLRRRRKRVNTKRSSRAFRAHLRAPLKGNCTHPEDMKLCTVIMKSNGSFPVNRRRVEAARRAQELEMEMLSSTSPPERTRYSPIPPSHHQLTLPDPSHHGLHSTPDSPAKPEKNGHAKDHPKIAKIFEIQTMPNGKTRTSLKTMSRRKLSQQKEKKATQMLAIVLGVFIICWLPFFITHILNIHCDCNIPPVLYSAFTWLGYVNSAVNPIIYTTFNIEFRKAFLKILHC
Outline: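 cAMP accumulation in DRD2-HEK293 cells measured by HTRF after 1 h detection; compounds added 10 min before NKH477 (200nM […]) forskolin-analogue stimulation, 30 min at room temperature, with Ro20-1724 present at 0.1 mM final.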

[17] = molecular target: D(2) dopamine receptor (Homo sapiens) (UniProt P14416); assay: Dopamine D2 receptor (DRD2) small molecule antagonists, cell-based qHTS assay (AID 1963595; active = well fitted inhibition curve with a large enough effect in the signal ratio in the repeat runs, with a control signal flat; the % refers to the signal ratio)
Outline: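 Cells were plated and grown for 24 h at 37 °C. Ro20-1724 (0.1 mM final) went in first, then compound for 10 min. NKH477 (200 nM) with quinpirole (12 nM) followed for 30 min at RT, then HTRF detection reagents for 1 h.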

[18] = molecular target: Muscarinic acetylcholine receptor M1 (Homo sapiens) (UniProt P11229); assay: Cholinergic receptor muscarinic 1 (CHRM1) small molecule agonists, cell-based qHTS assay (AID 1963589); also: nearly all actives have a fitted effect of over 35% in size
Outline: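 Agonist-mode calcium-flux screen: compounds at 15 concentrations, three independent runs, were pin-transferred onto dye-loaded human CHRM1-CHO cells. Fluorescence was then recorded kinetically every second over minutes.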

[19] = molecular target: Beta-2 adrenergic receptor (Homo sapiens) (UniProt P07550); assay: Adrenergic beta2 receptor (ADRB2) small molecule antagonists, cell-based qHTS assay (AID 1963592); also: series mostly up to about 92 µM; nearly all actives have a fitted effect of over 50% in size
Sequence of Beta-2 adrenergic receptor (Homo sapiens) (P07550 whole entry, looked up): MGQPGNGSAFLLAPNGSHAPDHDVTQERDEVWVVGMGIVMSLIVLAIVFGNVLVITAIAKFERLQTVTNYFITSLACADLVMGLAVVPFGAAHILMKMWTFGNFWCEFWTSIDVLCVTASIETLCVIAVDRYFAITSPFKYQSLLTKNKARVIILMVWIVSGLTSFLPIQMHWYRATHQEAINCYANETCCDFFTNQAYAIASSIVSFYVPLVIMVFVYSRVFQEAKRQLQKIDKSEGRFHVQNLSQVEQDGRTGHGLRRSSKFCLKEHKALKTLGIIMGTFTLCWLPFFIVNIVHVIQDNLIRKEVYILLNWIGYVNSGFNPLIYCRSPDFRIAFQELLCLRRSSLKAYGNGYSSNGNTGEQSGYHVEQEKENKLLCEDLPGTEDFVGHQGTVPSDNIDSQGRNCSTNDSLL
Outline: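 Assay format: CHO-ADRB2 cells, 18-20hr seeding at 37C/5% CO2, then compound plus 1nM isoproterenol agonist mix for 0.5hr RT. Homogeneous time-resolved fluorescence cAMP detection after 1hr, expressed as 665/615 nm ratio.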

[20] = p53 small molecule agonists, cell-based qHTS assay with rat liver microsomes: qHTS cell viability counter screen (AID 1963580); also: nearly all actives have a fitted effect of over 45% in size
Outline: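 Rat liver microsome (0.5 mg/mL final) and NADPH (0.5 mg/mL final) co-incubation with compounds for 16 h at 37 C on HCT-116 p53RE-bla cells; cytotoxicity taken from intracellular ATP luminescence.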
% is scaled to controls: 0 for no effect and ±100 for the full control effect.

CC(C)OC(C)C
inactive: Potency [1] | Potency [2] | Potency [3] | Potency [4] | Potency [5] | Potency [6] | Potency [7] | Potency [8] | Potency [9] | Potency [10] | Potency [11] | Potency [12] | Potency [13] | Potency [14] | Potency [15] | Potency [16] | Potency [17]

CC(=O)/C=C/C1C(C)=CCC(C)C1(C)C (stereo not drawn)
inactive: Potency [1] | Potency [2] | Potency [3] | Potency [4] | Potency [5] | Potency [6] | Potency [7] | Potency [8] | Potency [9] | Potency [10] | Potency [11] | Potency [12] | Potency [13] | Potency [18] | Potency [14] | Potency [15] | Potency [19] | Potency [16] | Potency [17]

COC(C)(C)CCO
inactive: Potency [1] | Potency [2] | Potency [3] | Potency [4] | Potency [5] | Potency [6] | Potency [7] | Potency [8] | Potency [9] | Potency [10] | Potency [11] | Potency [12] | Potency [13] | Potency [18] | Potency [15] | Potency [19] | Potency [16]

Cc1ccccc1OCC1CO1 (stereo not drawn)
inactive: Potency [1] | Potency [2] | Potency [3] | Potency [4] | Potency [5] | Potency [6] | Potency [7] | Potency [8] | Potency [9] | Potency [10] | Potency [11] | Potency [12] | Potency [13] | Potency [18] | Potency [14] | Potency [15] | Potency [19] | Potency [16] | Potency [17]

CCCCCCCCCCCCCCCC
inactive: Potency [1] | Potency [2] | Potency [3] | Potency [4] | Potency [5] | Potency [6] | Potency [7] | Potency [8] | Potency [9] | Potency [10] | Potency [11] | Potency [12] | Potency [13] | Potency [18] | Potency [14] | Potency [15] | Potency [19] | Potency [16] | Potency [17]

C=CCCCCCCCCCCC
inactive: activity change, negative = cytotoxicity [1] -0.936% [at 8.39 µM] | activity, positive = activation [2] -0.901% [at 8.39 µM] | activity change [3] -0.462% [at 5.22 µM, stronger effect = higher value] | activation [4] 3.21% [at 6.97 µM] | activation [5] -0.84% [at 5.23 µM] | activation [6] 1.56% [at 5.99 µM] | activation [7] -3.89% [at 5.99 µM] | activity change, negative = cytotoxicity [8] 1.8% [at 5.99 µM] | activity change, negative = cytotoxicity [20] -1.27% [at 5.99 µM] | activity, negative = inhibition [11] 4.71% [at 5.62 µM] | activation [12] 0.539% [at 7.02 µM] | activity, negative = inhibition [13] -16.9% [at 5.58 µM] | activation [18] -0.585% [at 6.97 µM] | activation [14] -0.0768% [at 8.39 µM] | activity change, negative = inhibition [15] -0.765% [at 8.39 µM] | activity change, negative = inhibition [19] -1.18% [at 8.39 µM] | activation [16] -0.7% [at 8.39 µM] | activity change, negative = inhibition [17] -0.184% [at 8.38 µM]

Cc1cc(N)n(-c2ccccc2)n1
inactive: Potency [1] | Potency [2] | Potency [3] | Potency [4] | Potency [5] | Potency [6] | Potency [7] | Potency [8] | Potency [9] | Potency [10] | Potency [11] | Potency [12] | Potency [13] | Potency [18] | Potency [14] | Potency [15] | Potency [19] | Potency [16] | Potency [17]
